# Source: PubChem BioAssay (NCATS)
# Where “and” joins values, the source holds several entries; their conditions need not be identical. Equal values may be shown once. Inconclusive results are not listed. A call without a number means that no potency is given here. Values without a mark were called inactive. Calls of active or inactive are those of the source. Calls follow the shape of the dose curve; as a rule, active = well fitted curve in the direction sought with a large enough effect; inconclusive = small, poorly fitted or top-dose-only effect, or another doubt; inactive = no such curve, though single readings can be large; an effect the other way counts as inactive or inconclusive.
# Key:
# C33A = assay: Primary qHTS to identify gynecologic anti-cancer compounds using libraries of approved drugs and bioactive compounds (AID 1345084); conditions: Gynecologic cancer cell panel viability, ATPlite luminescence, 48 h; series mostly up to 57.5 µM; also: nearly all actives have a fitted effect of over 55% in size
# Procedure, shortened: (§1)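 Cytotoxicity screen measuring ATP content by luciferase luminescence. Each compound is applied at five concentrations for 48 h at 37 C with 5% CO2.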
# CAOV3 = assay: as above; conditions: Gynecologic cancer cell panel viability, ATPlite luminescence, 48 h; series mostly up to 57.5 µM
# Procedure, shortened: as §1
# Es-2 = assay: as above; conditions: Gynecologic cancer cell panel viability, ATPlite luminescence, 48 h; series mostly up to 57.5 µM
# Procedure, shortened: as §1
# HeLa = assay: as above; conditions: Gynecologic cancer cell panel viability, ATPlite luminescence, 48 h; series mostly up to 57.5 µM
# Procedure, shortened: as §1
# JEG-3 = assay: as above; conditions: Gynecologic cancer cell panel viability, ATPlite luminescence, 48 h; series mostly up to 57.5 µM
# Procedure, shortened: as §1
# PA-1 = assay: as above; conditions: Gynecologic cancer cell panel viability, ATPlite luminescence, 48 h; series mostly up to 57.5 µM
# Procedure, shortened: as §1
# Tov112D = assay: as above; conditions: Gynecologic cancer cell panel viability, ATPlite luminescence, 48 h; series mostly up to 57.5 µM
# Procedure, shortened: as §1
# WaGa = assay: qHTS assay to identify novel small-molecules to repurpose for Merkel cell carcinoma treatment (AID 1296009); conditions: MCC and control cell lines, CellTiter-Glo viability, 72 h; series mostly up to 46 µM; also: nearly all actives have a fitted effect of over 60% in size
# Procedure, shortened: (§2)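 Viability readout: ATP luminescence (CellTiter-Glo) after 72 hr drug exposure at 37 degree celsius. Dose-response format was 8 points for NPC and 11 points for MIPE; data normalized to in-plate controls.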
# [1] = Drug repurposing screens with cells derived from glioblastoma tumor samples (AID 1345199); conditions: GBM patient neurospheres viability, ATP luminescence, 48 h; also: nearly all actives have a fitted effect of over 40% in size
# Procedure, shortened: (§3)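 Primary testing used CD133+ neurospheres from four GBM patients, seven concentrations, 48 h exposure and ATP-based viability; confirmation added three slower-growing patient lines.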
# astro = assay: as above; conditions: viability, ATP luminescence, 48 h; series mostly up to 45.9 µM
# Procedure, shortened: as §3
# CASKI = assay: Primary qHTS to identify gynecologic anti-cancer compounds using libraries of approved drugs and bioactive compounds (AID 1345084); conditions: Gynecologic cancer cell panel viability, ATPlite luminescence, 48 h; series mostly up to 57.5 µM; also: nearly all actives have a fitted effect of over 55% in size
# Procedure, shortened: as §1
# Hek293T = assay: as above; conditions: Gynecologic cancer cell panel viability, ATPlite luminescence, 48 h, control line for the selectivity index; series mostly up to 57.5 µM
# Procedure, shortened: as §1
# OV90 = assay: as above; conditions: Gynecologic cancer cell panel viability, ATPlite luminescence, 48 h; series mostly up to 57.5 µM
# Procedure, shortened: as §1
# SKOV3 = assay: as above; conditions: Gynecologic cancer cell panel viability, ATPlite luminescence, 48 h; series mostly up to 57.5 µM
# Procedure, shortened: as §1
# Tov-21-G = assay: as above; conditions: Gynecologic cancer cell panel viability, ATPlite luminescence, 48 h; series mostly up to 57.5 µM
# Procedure, shortened: as §1
# UISO = assay: qHTS assay to identify novel small-molecules to repurpose for Merkel cell carcinoma treatment (AID 1296009); conditions: MCC and control cell lines, CellTiter-Glo viability, 72 h; series mostly up to 46 µM; also: nearly all actives have a fitted effect of over 60% in size
# Procedure, shortened: as §2
# [2] = qHTS assay to identify inhibitors of the type 1 interferon - major histocompatibility complex class I in skeletal muscle: Counter screen cell viability and HiBit confirmation (AID 1347412); conditions: iHSKM muscle cells + IFN-b, HiBiT or CellTiter-Glo, 24 h; also: nearly all actives have a fitted effect of over 60% in size
# Procedure, shortened: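 CRISPR HLA-B*08:01-HiBit immortalized human myoblasts (C25cl48) stimulated with 4 ng/ml IFN-beta and compounds (12-point 1:3, top 46 uM final) for 24 h at 37 C. Duplicate plates read by HiBit lytic luminescence or CellTiter Glo ATP.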
# [3] = at 46.1 µM (top of the series), tumour line C
# [4] = at 45.9 µM (top of the series), tumour line B
# [5] = at 45.9 µM (top of the series), tumour line D
# Potency is read from the fitted curve at half-maximal effect.
compound,measurement,setting,value
Cc1cc(N)c2ccccc2[n+]1CCCCCCCCCC[n+]1c(C)cc(N)c2ccccc21,Potency,C33A,inactive
same,Potency,CAOV3,14.1 µM (active)
same,Potency,Es-2,inactive
same,Potency,HeLa,inactive
same,Potency,JEG-3,inactive
same,Potency,PA-1,22.4 µM (active)
same,Potency,Tov112D,inactive
CN(C)CCCN1c2ccccc2Sc2ccc(Cl)cc21,Potency,WaGa,26.6 µM (active)
same,"activity, negative = cell killing",[1]; [3],-4.19%
same,Potency,[1]; tumour line A,3.98 µM (active)
same,Potency,[1]; tumour line B,15.8 µM (active)
same,Potency,[1]; tumour line D,20 µM (active)
same,Potency,astro,12.6 µM (active)
CN1[C@@H]2CC(OC(=O)[C@H](CO)c3ccccc3)C[C@H]1[C@@H]1O[C@@H]12 (some centres undefined),Potency,C33A,inactive
same,Potency,CASKI,inactive
same,Potency,Es-2,inactive
same,Potency,HeLa,inactive
same,Potency,Hek293T,inactive
same,Potency,JEG-3,inactive
same,Potency,OV90,inactive
same,Potency,PA-1,inactive
same,Potency,SKOV3,inactive
same,Potency,Tov-21-G,inactive
same,Potency,Tov112D,inactive
same,"activity, negative = cell killing",[1]; [4],-8.37% and 0.366%
same,"activity, negative = cell killing",[1]; [5],-25.9% and -16.8%
same,"activity, negative = cell killing",[1]; [3],15.6% and -2.3%
same,Potency,astro,inactive
CC1=C(CC(=O)O)c2cc(F)ccc2/C1=C\c1ccc(S(C)=O)cc1 (centres undefined),Potency,C33A,inactive
same,Potency,CAOV3,inactive
same,Potency,CASKI,inactive
same,Potency,Es-2,inactive
same,Potency,HeLa,inactive
same,Potency,Hek293T,inactive
same,Potency,JEG-3,inactive
same,Potency,OV90,inactive
same,Potency,PA-1,inactive
same,Potency,SKOV3,inactive
same,Potency,Tov-21-G,inactive
same,Potency,Tov112D,inactive
same,"activity, negative = cell killing",[1]; [4],-9.8%
same,"activity, negative = cell killing",[1]; [5],-10.1%
same,"activity, negative = cell killing",[1]; [3],-18.8%
same,Potency,astro,inactive
CC(=O)c1ccc2c(c1)N(CCCN(C)C)c1ccccc1S2,Potency,UISO,inactive
same,Potency,WaGa,26.6 µM (active)
same,Potency,C33A,inactive
same,Potency,CAOV3,inactive
same,Potency,CASKI,inactive
same,Potency,Es-2,inactive
same,Potency,Hek293T,inactive
same,Potency,JEG-3,inactive
same,Potency,PA-1,inactive
same,Potency,Tov-21-G,inactive
same,Potency,Tov112D,inactive
same,"activity, negative = cell killing","[1]; at 20 µM (top of the series), tumour line C",-20.2%
same,"activity, negative = cell killing","[1]; at 21.2 µM (top of the series), tumour line B",-19.6%
same,Potency,[1]; tumour line A,10 µM (active)
same,Potency,astro,inactive
CC[C@H]1CN2CCc3cc(OC)c(OC)cc3[C@@H]2C[C@@H]1C[C@H]1NCCc2cc(OC)c(OC)cc21,Potency,CASKI,0.355 µM (active)
same,Potency,Es-2,0.447 µM (active)
same,Potency,HeLa,0.398 µM (active)
same,Potency,Hek293T,0.282 µM (active)
same,Potency,JEG-3,11.2 µM (active)
same,Potency,Tov-21-G,3.55 µM (active)
same,Potency,Tov112D,0.355 µM (active)
same,Potency,[2]; HiBiT,0.787 µM (active)
same,"activity change, negative = inhibition","[2]; Viability, at 45.9 µM (top of the series)",-15.7%
CC1=C(CC(=O)O)c2cc(F)ccc2/C1=C\c1ccc(S(C)(=O)=O)cc1,Potency,C33A,inactive
same,Potency,CAOV3,inactive
same,Potency,CASKI,inactive
same,Potency,Es-2,inactive
same,Potency,HeLa,inactive
same,Potency,Hek293T,inactive
same,Potency,JEG-3,inactive
same,Potency,OV90,inactive
same,Potency,PA-1,inactive
same,Potency,SKOV3,inactive
same,Potency,Tov-21-G,inactive
same,Potency,Tov112D,inactive
same,"activity, negative = cell killing",[1]; [4],-11.4%
same,"activity, negative = cell killing",[1]; [5],-18.4%
same,"activity, negative = cell killing","[1]; at 46 µM (top of the series), tumour line A",-33%
same,"activity, negative = cell killing",[1]; [3],4.54%
same,Potency,astro,inactive
Cc1ccc2nc(N)[nH]c(=O)c2c1Sc1ccncc1,Potency,WaGa,3.35 µM (active)
same,Potency,C33A,inactive
same,Potency,CAOV3,inactive
same,Potency,Es-2,inactive
same,Potency,Hek293T,inactive
same,Potency,JEG-3,6.31 µM (active)
same,Potency,OV90,inactive
same,Potency,PA-1,inactive
same,Potency,SKOV3,inactive
same,Potency,Tov-21-G,inactive
same,Potency,Tov112D,3.55 µM (active)
same,"activity, negative = cell killing",[1]; [5],-18.7%
same,"activity, negative = cell killing",[1]; [3],-42.8%
same,Potency,[1]; tumour line A,7.08 µM (active)
